Compounds without any hit were thinned out: in the full panel of roughly 79,000, 15% have a hit. A number with no mark means an inactive call. Activity calls are given as the source filed them. No stated cut-off is given here; in the data, active means growth inhibition above about 70%; inactive means the rest.

A short description of test [1]: NCI Yeast Anticancer Drug Screen. Data for the rad50 strain (AID 155).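 Further: 0% = growth of vehicle-only cultures of the same strain.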 The following applies: S. cerevisiae rad50 strain growth inhibition, active compounds read high. The gist of the method: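 Relative growth inhibition (compound vs vehicle) was measured in yeast with a defined repair-gene alteration.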
Test [2] is described as follows: NCI Yeast Anticancer Drug Screen. Data for the mec2-1 strain (AID 157). The following applies: S. cerevisiae mec2-1 strain, active compounds read high. The gist of the method:
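Each compound was tested on mec2-1 yeast, a strain altered in DNA damage repair or cell cycle control. Growth inhibition is reported relative to vehicle.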

The nature of test [3]: NCI Yeast Anticancer Drug Screen. Data for the sgs1 mgt1 strain (AID 161).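 Further: 0% = growth of cultures given vehicle only.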 The following applies: S. cerevisiae sgs1 mgt1 strain, active compounds read high. The gist of the method:
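Inhibition of yeast growth, normalised to vehicle-treated controls, is reported for a strain bearing genetic alterations in DNA damage repair.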

A short description of test [4]: NCI Yeast Anticancer Drug Screen. Data for the cln2 rad14 strain (AID 165).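 Further: 0% = growth equal to vehicle treated cultures.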 The following applies: S. cerevisiae cln2 rad14 strain, active compounds read high. The gist of the method:
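Test compounds were added to cln2 rad14 yeast cultures; inhibition of growth was then determined by comparison with vehicle treatment.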

The nature of test [5]: NCI Yeast Anticancer Drug Screen. Data for the bub3 strain (AID 167). The following applies: S. cerevisiae bub3 mutant strain, active compounds read high. The gist of the method:
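Screening used yeast with an engineered genetic alteration affecting cell cycle control. Compound-exposed cultures were compared with vehicle cultures, and reduced growth was taken as inhibition.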

The nature of test [6]: NCI Yeast Anticancer Drug Screen. Data for the mlh1 rad18 strain (AID 175). The following applies: S. cerevisiae mlh1 rad18 strain growth inhibition, active compounds read high. The gist of the method:
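Inhibition values reflect reduced growth of mutant yeast versus vehicle-treated controls following compound exposure; the mutations affect DNA damage repair.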

Setting [7] is: at 5.0 µM (retest, dose inferred, filed as 0.5).
[8] abbreviates: at 50.0 µM (retest, dose inferred, filed as 5.0).

`Cc1cccc(Cl)c1NC(=S)Nc1cccc(C(F)(F)F)c1`: the growth inhibition in test [1] (setting [7]) was -4%; in test [1] (setting [8]), 2%; in test [1] (at 50.0 µM), 88.8% (active); in test [2] (setting [7]), 2%; in test [2] (setting [8]), 8%; in test [2] (at 50.0 µM), 89.4% (active). The growth inhibition in test [3] (setting [7]) was 10%; in test [3] (setting [8]), 1%; in test [3] (at 50.0 µM) it was 92.3% (active); in test [4] (setting [7]), 24%; in test [4] (setting [8]), 23%; in test [4] (at 50.0 µM), 88.3% (active). Further, the growth inhibition was 20% in test [5] (setting [7]); 9% in test [5] (setting [8]); 89.6% (active) in test [5] (at 50.0 µM); -21% in test [6] (setting [7]); 17% in test [6] (setting [8]); 86.2% (active) in test [6] (at 50.0 µM).
Consider `[N-]=[N+]=Nc1c([N+](=O)[O-])c(=O)n(-c2ccccc2)c2ccccc12`, for which the growth inhibition is -8% in test [1] (setting [7]); 34% in test [1] (setting [8]); 65.1% in test [1] (at 50.0 µM); -3% in test [2] (setting [7]); 54% in test [2] (setting [8]); 67.3% in test [2] (at 50.0 µM). Moreover, the growth inhibition was 0% in test [3] (setting [7]); 32% in test [3] (setting [8]); 70% (active) in test [3] (at 50.0 µM); 27% in test [4] (setting [7]); 21% in test [4] (setting [8]); 46.9% in test [4] (at 50.0 µM). The growth inhibition was -21% in test [5] (setting [7]); 62% in test [5] (setting [8]); 61% in test [5] (at 50.0 µM); 4% in test [6] (setting [7]); 57% in test [6] (setting [8]); 68.2% in test [6] (at 50.0 µM).
For the molecule `CC(C)C1=CC23CCC4C(C)(C(=O)O)CCCC4(C)C2CC1C1C(=O)C=CC(=O)C13` (stereo not given), the growth inhibition in test [1] (setting [7]) was 86% (active); in test [1] (setting [8]), 93% (active); in test [1] (at 50.0 µM), 94.3% (active); in test [2] (setting [7]), 81% (active); in test [2] (setting [8]), 97% (active); in test [2] (at 50.0 µM) it was 96.3% (active). Further, the growth inhibition in test [3] (setting [7]) was 82% (active); in test [3] (setting [8]) it was 97% (active); in test [3] (at 50.0 µM), 90.2% (active); in test [4] (setting [7]), 75% (active); in test [4] (setting [8]) it was 96% (active); in test [4] (at 50.0 µM), 62%. The growth inhibition in test [5] (setting [7]) is 91% (active); in test [5] (setting [8]) it was 96% (active); in test [5] (at 50.0 µM) it was 96.9% (active); in test [6] (setting [7]) it was 88% (active); in test [6] (setting [8]), 97% (active); in test [6] (at 50.0 µM), 55.4%.
`CCN(C(=O)C(F)(F)F)c1ccc2c(c1)C(=O)c1ccccc1-2`: the growth inhibition was 0% in test [1] (setting [7]); 34% in test [1] (setting [8]); 26.1% in test [1] (at 50.0 µM); 1% in test [2] (setting [7]); 12% in test [2] (setting [8]); -2.65% in test [2] (at 50.0 µM). Moreover, the growth inhibition in test [3] (setting [7]) is -4%; in test [3] (setting [8]), 87% (active); in test [3] (at 50.0 µM), 42.6%; in test [4] (setting [7]), 0%; in test [4] (setting [8]), 20%; in test [4] (at 50.0 µM) it was -18.2%. The growth inhibition in test [5] (setting [7]) is 38%; in test [5] (setting [8]), 70% (active); in test [5] (at 50.0 µM), 84% (active); in test [6] (setting [7]), -1%; in test [6] (setting [8]) it was 60%; in test [6] (at 50.0 µM), 10%.
In the case of `CCCCCCCCCCCCCCCC[N+](C)(C)c1ccccc1`, the growth inhibition is 98% (active) in test [1] (setting [7]); 98% (active) in test [1] (setting [8]); 91.1% (active) in test [1] (at 50.0 µM); 98% (active) in test [2] (setting [7]); 99% (active) in test [2] (setting [8]); 90.7% (active) in test [2] (at 50.0 µM). For the same molecule, the growth inhibition is 99% (active) in test [3] (setting [7]); 99% (active) in test [3] (setting [8]); 90.4% (active) in test [3] (at 50.0 µM); 98% (active) in test [4] (setting [7]); 99% (active) in test [4] (setting [8]); 86.2% (active) in test [4] (at 50.0 µM). Also, the growth inhibition is 99% (active) in test [5] (setting [7]); 99% (active) in test [5] (setting [8]); 92.8% (active) in test [5] (at 50.0 µM); 98% (active) in test [6] (setting [7]); 98% (active) in test [6] (setting [8]); 92.2% (active) in test [6] (at 50.0 µM).
Regarding `N#C/C(=C/c1cc(I)cc(I)c1O)C(N)=O`, the growth inhibition in test [1] (setting [7]) is 42%; in test [1] (setting [8]), 87% (active); in test [1] (at 50.0 µM), 79.8% (active); in test [2] (setting [7]), 39%; in test [2] (setting [8]), 92% (active); in test [2] (at 50.0 µM), 58.6%. Also, the growth inhibition is 69% in test [3] (setting [7]); 97% (active) in test [3] (setting [8]); 78.8% (active) in test [3] (at 50.0 µM); 41% in test [4] (setting [7]); 90% (active) in test [4] (setting [8]); 61.2% in test [4] (at 50.0 µM). The growth inhibition in test [5] (setting [7]) is 44%; in test [5] (setting [8]), 96% (active); in test [5] (at 50.0 µM) it was 80.2% (active); in test [6] (setting [7]) it was 66%; in test [6] (setting [8]), 97% (active); in test [6] (at 50.0 µM) it was 71.2% (active).
In the case of `Cc1nc2c(O)c3c(c(O)c2nc1C)C1C=CC3CC1`, the growth inhibition was 30% in test [1] (setting [7]); 83% (active) in test [1] (setting [8]); 64% in test [1] (at 50.0 µM); 16% in test [2] (setting [7]); 89% (active) in test [2] (setting [8]); 66.2% in test [2] (at 50.0 µM). Moreover, the growth inhibition in test [3] (setting [7]) is 30%; in test [3] (setting [8]), 84% (active); in test [3] (at 50.0 µM), 77.5% (active); in test [4] (setting [7]) it was 22%; in test [4] (setting [8]), 30%; in test [4] (at 50.0 µM) it was 14.2%. Further, the growth inhibition in test [5] (setting [7]) was 39%; in test [5] (setting [8]), 91% (active); in test [5] (at 50.0 µM) it was 84.7% (active); in test [6] (setting [7]), 20%; in test [6] (setting [8]), 82% (active); in test [6] (at 50.0 µM), 14.2%.
Consider `CC(=O)Oc1cccc2c1C(=O)C(Br)(Br)CCC2`, for which the growth inhibition in test [1] (setting [7]) was 91% (active); in test [1] (setting [8]), 99% (active); in test [1] (at 50.0 µM), 92.1% (active); in test [2] (setting [7]), 100% (active); in test [2] (setting [8]), 99% (active); in test [2] (at 50.0 µM) it was 87% (active). Also, the growth inhibition in test [3] (setting [7]) is 92% (active); in test [3] (setting [8]) it was 99% (active); in test [3] (at 50.0 µM), 88.5% (active); in test [4] (setting [7]) it was 52%; in test [4] (setting [8]), 99% (active); in test [4] (at 50.0 µM) it was 89.4% (active). Also, the growth inhibition in test [5] (setting [7]) was 99% (active); in test [5] (setting [8]), 99% (active); in test [5] (at 50.0 µM) it was 90% (active); in test [6] (setting [7]) it was 99% (active); in test [6] (setting [8]), 99% (active); in test [6] (at 50.0 µM), 93.2% (active).
For the molecule `CC(=O)Oc1c(-c2ccccc2)cc([N+](=O)[O-])cc1[N+](=O)[O-]`, the growth inhibition in test [1] (setting [7]) was 13%; in test [1] (setting [8]), 93% (active); in test [1] (at 50.0 µM), 95.8% (active); in test [2] (setting [7]) it was 19%; in test [2] (setting [8]), 93% (active); in test [2] (at 50.0 µM), 93.5% (active). Also, the growth inhibition is 31% in test [3] (setting [7]); 88% (active) in test [3] (setting [8]); 93.6% (active) in test [3] (at 50.0 µM); 17% in test [4] (setting [7]); 59% in test [4] (setting [8]); 74.4% (active) in test [4] (at 50.0 µM). Further, the growth inhibition was 24% in test [5] (setting [7]); 65% in test [5] (setting [8]); 94.5% (active) in test [5] (at 50.0 µM); 54% in test [6] (setting [7]); 97% (active) in test [6] (setting [8]); 91.7% (active) in test [6] (at 50.0 µM).
Take `CC(=O)NC(C)(C)C1CCC(C)=C(c2ccccc2)C1` (stereo not given): the growth inhibition is -10% in test [1] (setting [7]); 2% in test [1] (setting [8]); 32.8% in test [1] (at 50.0 µM); -9% in test [2] (setting [7]); -5% in test [2] (setting [8]); -17.6% in test [2] (at 50.0 µM). Moreover, the growth inhibition is 5% in test [3] (setting [7]); 8% in test [3] (setting [8]); 67.2% in test [3] (at 50.0 µM); 19% in test [4] (setting [7]); 44% in test [4] (setting [8]); 18.6% in test [4] (at 50.0 µM). Also, the growth inhibition was 17% in test [5] (setting [7]); 29% in test [5] (setting [8]); 27.6% in test [5] (at 50.0 µM); -3% in test [6] (setting [7]); 29% in test [6] (setting [8]); -21.2% in test [6] (at 50.0 µM).

(Values after PubChem BioAssay (NCI).)
